Measured values taken from PubChem BioAssay (Tox21).
Inconclusive results are not listed. Unmarked numbers belong to inactive results. The source made the active and inactive calls. The call rests on the fitted dose curve; in most records, active means well fitted activation curve with a large enough effect in the repeat runs; inconclusive means weak or mixed curves; inactive means no such curve, though single readings can be large or run the other way.

Each compound was assayed against Aryl hydrocarbon receptor (Homo sapiens) (UniProt P35869) (assay: qHTS assay to identify small molecule that activate the aryl hydrocarbon receptor (AhR) signaling pathway (AID 743085; further: nearly all actives have a fitted effect of over 15% in size;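 on activation: HG2L7.5c1 human HepG2 liver cells with stably integrated DRE-driven firefly reporter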)). Settings: HepG2 AhR-luc (HG2L7.5c1), luciferase, 24 h; series mostly up to 70.3 µM; activation: at the top concentration.
Sequence of Aryl hydrocarbon receptor (Homo sapiens) (P35869 whole entry, looked up): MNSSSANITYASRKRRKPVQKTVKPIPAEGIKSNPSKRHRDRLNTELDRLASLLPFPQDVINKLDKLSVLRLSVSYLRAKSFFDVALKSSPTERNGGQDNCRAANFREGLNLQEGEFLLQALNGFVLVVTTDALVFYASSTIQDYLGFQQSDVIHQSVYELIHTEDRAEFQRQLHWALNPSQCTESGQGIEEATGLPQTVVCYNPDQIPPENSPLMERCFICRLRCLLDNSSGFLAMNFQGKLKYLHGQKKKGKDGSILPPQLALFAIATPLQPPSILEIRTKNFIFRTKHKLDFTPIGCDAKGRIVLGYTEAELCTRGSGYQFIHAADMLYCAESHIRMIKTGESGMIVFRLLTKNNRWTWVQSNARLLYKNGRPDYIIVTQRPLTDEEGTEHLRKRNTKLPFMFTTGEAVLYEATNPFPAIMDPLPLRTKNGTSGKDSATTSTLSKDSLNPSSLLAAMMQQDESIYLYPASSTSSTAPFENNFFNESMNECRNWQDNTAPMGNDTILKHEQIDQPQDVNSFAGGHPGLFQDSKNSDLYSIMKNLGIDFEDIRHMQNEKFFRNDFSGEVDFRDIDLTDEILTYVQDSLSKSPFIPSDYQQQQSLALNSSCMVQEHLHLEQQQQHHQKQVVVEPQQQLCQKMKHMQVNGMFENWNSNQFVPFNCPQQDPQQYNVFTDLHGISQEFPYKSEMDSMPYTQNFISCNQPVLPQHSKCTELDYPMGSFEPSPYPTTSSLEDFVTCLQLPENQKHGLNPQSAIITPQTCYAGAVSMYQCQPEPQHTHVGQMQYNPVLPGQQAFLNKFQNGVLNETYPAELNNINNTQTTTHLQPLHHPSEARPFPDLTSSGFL
In short: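 Cell line HG2L7.5c1 (human hepatoma, 20× DRE-luc). Plated, 5 h 37C, compound/DMSO added, 24 h 37C. CellTiter-Fluor 30 min 37C → fluorescence; then ONE-Glo 30 min RT → luminescence.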
On the % scale 0 is the no-effect control and ±100 the full control effect; potency means the concentration at half of the fitted maximal effect.

Row | SMILES | activation | Potency
1 | C[N+](C)(C)CCOC(N)=O | -1.1% | 
2 | c1cnc2c(n1)CCCC2 | 2.6% | 
3 | Nc1nccs1 |  | inactive
4 | C/C=C(\C)C(=O)OCCC(C)CCC=C(C)C (stereo unspecified) | 3.24% | 
5 | CC(=N\O)/C(C)=N/O | 0.145% | 
6 | CC(C)CCCCCOC(=O)CCCCC(=O)OCCCCCC(C)C | -0.224% | 
7 | CO[C@H]1O[C@H](CO)[C@@H](O)[C@H](O)[C@H]1O | -2.14% | 
8 | CN1CCN(CCCN2c3ccccc3Sc3ccc(S(=O)(=O)N(C)C)cc32)CC1 | -0.54% [at 32.5 µM] | 
9 | O=C(CCCCCCCCC#CI)Oc1ccccc1 | -3.19% | 
10 | CCCCN(CCCC)CCCOC(=O)c1ccc(N)cc1 | 0.615% [at 32.5 µM] | 
11 | CC1=CC(=O)CC(C)(C)C1(O)/C=C/C(C)=C\C(=O)O (stereo unspecified) | -0.493% | 
12 | Cc1ccccc1N1C(=O)c2cc(S(N)(=O)=O)c(Cl)cc2NC1C (stereo unspecified) |  | inactive
13 | Cc1cnc(C)c(C)n1 | 0.37% [at 95 µM] | 
14 | CCCCC(=O)O[C@]1(C(=O)CO)CC[C@H]2[C@@H]3CCC4=CC(=O)CC[C@]4(C)[C@H]3[C@@H](O)C[C@@]21C | 5.5% | 
15 | CC(C)c1nnc2ccc(-c3ocnc3-c3cc(F)ccc3F)cn12 | -0.154% | 
16 | C[N+]1(C)CCC(=C(c2ccccc2)c2ccccc2)CC1 | -1.24% [at 32.5 µM] | 
17 | CC(=O)[C@H]1CC[C@H]2[C@@H]3C[C@H](C)C4=CC(=O)CC[C@]4(C)[C@H]3[C@@H](O)C[C@]12C | 4.23% [at 32.5 µM] | 
18 | C=CC(=C)CCCC(C)(C)OC(C)=O | 4.37% | 
19 | Nc1nc(Cl)nc2c1ncn2[C@@H]1O[C@H](CO)[C@@H](O)[C@@H]1F | 0.235% | 
20 | CN(C)C(=O)Nc1ccc(Oc2ccc(Cl)cc2)cc1 | 3.72% | 
21 | Cc1oc(C)c(C(=O)Nc2ccccc2)c1C |  | 24.3 µM (active)
